Measured values from PubChem BioAssay (NCI).
The panel holds about 83,000 compounds, 20% with a hit somewhere; the sample as a whole holds those more often.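 Percent growth is the endpoint: 0 to 100 indicates growth inhibition (40 means 60% inhibition), 0 means no net growth, and negative values indicate cell death.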 The source made the active and inactive calls. Rule for the calls: active = growth percent below 10; inactive = the rest.

What was measured:
Experiment in all cases: NCI-60 one-dose screen, 48 h (100 = growth as untreated, 0 = no growth, -100 = all killed)
SK-MEL-2 melanoma = conditions: 10 µM unless noted
EKVX NSCLC = conditions: 10 µM unless noted
SN12C renal = conditions: 10 µM unless noted
UO-31 renal = conditions: 10 µM unless noted
TK-10 renal = conditions: 10 µM unless noted
ACHN renal = conditions: 10 µM unless noted
CAKI-1 renal = conditions: 10 µM
A498 renal = conditions: 10 µM unless noted
CCRF-CEM leukemia = conditions: 10 µM unless noted
MOLT-4 leukemia = conditions: 10 µM unless noted
SR leukemia = conditions: 10 µM unless noted
RPMI-8226 leukemia = conditions: 10 µM unless noted
OVCAR-8 ovarian = conditions: 10 µM unless noted
OVCAR-4 ovarian = conditions: 10 µM unless noted
IGROV1 ovarian = conditions: 10 µM unless noted
OVCAR-3 ovarian = conditions: 10 µM unless noted
HS 578T breast = conditions: 10 µM unless noted
NCI/ADR-RES ovarian = conditions: 10 µM unless noted
OVCAR-5 ovarian = conditions: 10 µM unless noted
SK-OV-3 ovarian = conditions: 10 µM unless noted

Measured: growth

CN1CCN(c2ccc(NC(=O)Nc3ccc4c(ccn4-c4cccc(C(N)=O)n4)c3)cc2C(F)(F)F)CC1
active: CCRF-CEM leukemia 8.43% | MOLT-4 leukemia 3.75% | RPMI-8226 leukemia -17.5%
inactive: SK-MEL-2 melanoma 21.1% | EKVX NSCLC 78.4% | SN12C renal 84.1% | UO-31 renal 75.6% | TK-10 renal 97.4% | ACHN renal 71.8% | CAKI-1 renal 87.1% | A498 renal 85.3% | SR leukemia 14.6% | OVCAR-8 ovarian 77.6% | OVCAR-4 ovarian 84.9% | IGROV1 ovarian 80.1% | OVCAR-3 ovarian 102% | HS 578T breast 22.1% | NCI/ADR-RES ovarian 94.5%

O=C(CCCCCCN1CC(=O)N2[C@@H](c3cc(F)cc(F)c3)c3[nH]c4ccccc4c3C[C@H]2C1=O)NO
inactive: SK-MEL-2 melanoma 62.1% | EKVX NSCLC 78.9% | SN12C renal 71.9% | UO-31 renal 61.6% | TK-10 renal 69.6% | ACHN renal 88.8% | CAKI-1 renal 64.7% | A498 renal 77.6% | CCRF-CEM leukemia 16.5% | MOLT-4 leukemia 14.2% | SR leukemia 26% | OVCAR-8 ovarian 45% | OVCAR-5 ovarian 66.4% | OVCAR-4 ovarian 69.4% | SK-OV-3 ovarian 60.9% | IGROV1 ovarian 49.1% | OVCAR-3 ovarian 55.8% | HS 578T breast 61.6%

N#Cc1c(-c2ccccc2)cc(-c2c[nH]c3ccccc23)nc1-c1c[nH]c2ccccc12
inactive: SK-MEL-2 melanoma 97.7% | EKVX NSCLC 83.1% | SN12C renal 95.6% | UO-31 renal 68.3% | TK-10 renal 124% | ACHN renal 96.4% | CAKI-1 renal 87.3% | A498 renal 98.7% | CCRF-CEM leukemia 103% | MOLT-4 leukemia 102% | SR leukemia 96.7% | RPMI-8226 leukemia 101% | OVCAR-8 ovarian 98.7% | OVCAR-4 ovarian 104% | SK-OV-3 ovarian 93.3% | HS 578T breast 93.4% | NCI/ADR-RES ovarian 98.3%

COc1ccc(NC2=C(Cl)C(=O)C(C)=C(C)C2=O)cc1
inactive: SK-MEL-2 melanoma 89.6% | EKVX NSCLC 31.4% | SN12C renal 87.7% | UO-31 renal 89.9% | TK-10 renal 149% | ACHN renal 88.8% | CAKI-1 renal 91.5% | A498 renal 83.3% | MOLT-4 leukemia 21.8% | SR leukemia 20.6% | RPMI-8226 leukemia 68.8% | OVCAR-8 ovarian 51.8% | HS 578T breast 95.1% | NCI/ADR-RES ovarian 93.9%
active: CCRF-CEM leukemia 2.14% | OVCAR-4 ovarian -98.7% | IGROV1 ovarian -49.1%

NC(=O)c1c(NC(=O)c2cccc(OC(F)(F)F)c2)sc2c1CCC(=O)C2
active: CCRF-CEM leukemia 8.53% | RPMI-8226 leukemia 6.56%
inactive: SK-MEL-2 melanoma 105% | EKVX NSCLC 68.7% | SN12C renal 59.5% | UO-31 renal 30.1% | TK-10 renal 73.3% | ACHN renal 20.2% | CAKI-1 renal 45.7% | A498 renal 88.3% | MOLT-4 leukemia 44.4% | SR leukemia 30% | OVCAR-8 ovarian 53% | OVCAR-4 ovarian 13.8% | IGROV1 ovarian 36.4% | OVCAR-3 ovarian 67.2% | HS 578T breast 40.4% | NCI/ADR-RES ovarian 57.5%

C#C[C@]1(O)CC[C@H]2[C@@H]3CC=C4c5sc(-c6cccc(F)c6)nc5CC[C@]4(C)[C@H]3CC[C@@]21C
inactive: SK-MEL-2 melanoma 91.9% | EKVX NSCLC 83.5% | SN12C renal 89.6% | UO-31 renal 82% | TK-10 renal 121% | ACHN renal 85.4% | CAKI-1 renal 92.4% | A498 renal 101% | CCRF-CEM leukemia 75.1% | MOLT-4 leukemia 53.1% | SR leukemia 76.4% | OVCAR-8 ovarian 96.8% | OVCAR-5 ovarian 83.2% | OVCAR-4 ovarian 110% | SK-OV-3 ovarian 92.7% | IGROV1 ovarian 97.2% | OVCAR-3 ovarian 102% | HS 578T breast 68.7% | NCI/ADR-RES ovarian 89.1%

Oc1ccc(CSc2nnc(-c3ccccc3)o2)c2cccnc12
active: UO-31 renal 1.52% | HS 578T breast -3.94%
inactive: SK-MEL-2 melanoma 35.4% | EKVX NSCLC 33.1% | SN12C renal 32.1% | TK-10 renal 28.6% | ACHN renal 10.4% | CAKI-1 renal 16.6% | A498 renal 70.7% | CCRF-CEM leukemia 10% | MOLT-4 leukemia 14.4% | SR leukemia 36.8% | OVCAR-8 ovarian 17.5% | OVCAR-5 ovarian 74% | OVCAR-4 ovarian 16.5% | SK-OV-3 ovarian 10.8% | IGROV1 ovarian 18.5% | OVCAR-3 ovarian 28.2% | NCI/ADR-RES ovarian 11.1%

CC(=O)Nc1ccc(C)c(Nc2cc(-c3ccc(-n4cccn4)cc3)[nH]n2)c1
active: SK-MEL-2 melanoma 3.79%
inactive: EKVX NSCLC 74.7% | SN12C renal 60.9% | UO-31 renal 60.6% | TK-10 renal 89.6% | ACHN renal 65.8% | CAKI-1 renal 47.2% | A498 renal 27.3% | CCRF-CEM leukemia 26.1% | MOLT-4 leukemia 47.8% | SR leukemia 19.2% | RPMI-8226 leukemia 50.3% | OVCAR-8 ovarian 80% | OVCAR-4 ovarian 82.1% | SK-OV-3 ovarian 59.3% | IGROV1 ovarian 47.6% | HS 578T breast 42.3% | NCI/ADR-RES ovarian 87.7%

Cc1nn(-c2ccccc2)cc1/C=N/Nc1nc(Nc2ccccc2)nc(Nc2ccc(S(N)(=O)=O)cc2)n1
inactive: SK-MEL-2 melanoma 54.8% | EKVX NSCLC 18.8% | TK-10 renal 44.5% | SR leukemia 33.6% | OVCAR-8 ovarian 18.2% | OVCAR-4 ovarian 14.9% | SK-OV-3 ovarian 50.5% | HS 578T breast 13.8% | NCI/ADR-RES ovarian 76.4%
active: SN12C renal 0.245% | UO-31 renal -4.7% | ACHN renal 0.841% | CAKI-1 renal -27.8% | A498 renal -30.3% | CCRF-CEM leukemia 8.85% | MOLT-4 leukemia 6.35% | RPMI-8226 leukemia -23.1% | OVCAR-3 ovarian -31.1%

O=C1c2c(c3c4cccnc4[nH]c3c3ccc4ccccc4c23)C(=O)N1CCN1CCCCC1
inactive: SK-MEL-2 melanoma 114% | EKVX NSCLC 78% | SN12C renal 45.2% | UO-31 renal 36.9% | TK-10 renal 104% | ACHN renal 20% | CAKI-1 renal 22.8% | A498 renal 80.1% | CCRF-CEM leukemia 17.9% | SR leukemia 15.4% | RPMI-8226 leukemia 70.3% | OVCAR-8 ovarian 49.5% | OVCAR-4 ovarian 95.2% | SK-OV-3 ovarian 62.9% | IGROV1 ovarian 42.8% | HS 578T breast 105% | NCI/ADR-RES ovarian 41.2%
active: MOLT-4 leukemia 6.84%

COC(=O)c1c(C(=O)OC)c2n(CC(=O)Nc3cccc4cccnc34)c3ccccc3n2c1C(=O)c1ccc(C)cc1
inactive: SK-MEL-2 melanoma 102% | EKVX NSCLC 97.4% | SN12C renal 92.5% | UO-31 renal 75.7% | TK-10 renal 108% | ACHN renal 97.6% | CAKI-1 renal 104% | A498 renal 105% | CCRF-CEM leukemia 95.4% | MOLT-4 leukemia 93.3% | SR leukemia 122% | OVCAR-8 ovarian 92.4% | OVCAR-5 ovarian 102% | OVCAR-4 ovarian 99.8% | SK-OV-3 ovarian 119% | IGROV1 ovarian 97.6% | OVCAR-3 ovarian 114% | HS 578T breast 111% | NCI/ADR-RES ovarian 96%

O=C(CN1CCN(c2cc(=O)n(-c3ccccc3)c3ccccc23)CC1)Nc1ccc([N+](=O)[O-])cc1
inactive: SK-MEL-2 melanoma 101% | EKVX NSCLC 88.7% | SN12C renal 87.2% | UO-31 renal 62% | TK-10 renal 93.3% | ACHN renal 87% | CAKI-1 renal 98.1% | A498 renal 88.2% | CCRF-CEM leukemia 98% | MOLT-4 leukemia 90% | SR leukemia 88.6% | OVCAR-8 ovarian 91.3% | OVCAR-5 ovarian 98.7% | OVCAR-4 ovarian 65.9% | SK-OV-3 ovarian 99.3% | IGROV1 ovarian 84.3% | OVCAR-3 ovarian 90.9% | HS 578T breast 89.9% | NCI/ADR-RES ovarian 91.1%

C#C[C@]1(O)CC[C@H]2[C@@H]3CC=C4c5sc(Nc6cc(OC)ccc6OC)nc5CC[C@]4(C)[C@H]3CC[C@@]21C
active: A498 renal -28.3% | MOLT-4 leukemia -5.93% | SR leukemia 3.13% | SK-OV-3 ovarian 5.82% | HS 578T breast -13.8%
inactive: SK-MEL-2 melanoma 31.8% | EKVX NSCLC 42.9% | SN12C renal 49% | UO-31 renal 12.8% | TK-10 renal 84.7% | ACHN renal 36.5% | CAKI-1 renal 28% | CCRF-CEM leukemia 13.9% | OVCAR-8 ovarian 40.1% | OVCAR-5 ovarian 56.7% | OVCAR-4 ovarian 64.3% | IGROV1 ovarian 47.9% | OVCAR-3 ovarian 59.2% | NCI/ADR-RES ovarian 55.6%

C#CCOc1ccccc1C(Nc1ccccc1)c1nnnn1C1CCCCC1 (stereo unspecified)
inactive: SK-MEL-2 melanoma 110% | EKVX NSCLC 95.9% | SN12C renal 104% | UO-31 renal 78.5% | TK-10 renal 106% | ACHN renal 93.9% | CAKI-1 renal 59.6% | A498 renal 104% | CCRF-CEM leukemia 92.7% | MOLT-4 leukemia 88.3% | SR leukemia 98.1% | RPMI-8226 leukemia 89.7% | OVCAR-8 ovarian 101% | OVCAR-4 ovarian 94.5% | SK-OV-3 ovarian 101% | OVCAR-3 ovarian 109% | HS 578T breast 95.2% | NCI/ADR-RES ovarian 96.1%

O=S(=O)(Nc1cc(Cl)cc(Cl)c1)c1ccc(-c2cnc(C3CC3)o2)cc1
inactive: SK-MEL-2 melanoma 56.8% | EKVX NSCLC 43.9% | SN12C renal 50.6% | UO-31 renal 53% | TK-10 renal 76.1% | ACHN renal 53.3% | CAKI-1 renal 11.8% | A498 renal 15.7% | CCRF-CEM leukemia 17.2% | MOLT-4 leukemia 32.6% | SR leukemia 29.5% | OVCAR-8 ovarian 47% | OVCAR-5 ovarian 45.6% | OVCAR-4 ovarian 63.6% | SK-OV-3 ovarian 70.2% | IGROV1 ovarian 40.7% | OVCAR-3 ovarian 17.2% | HS 578T breast 36.7% | NCI/ADR-RES ovarian 18.8%

O=C(Nc1cc(F)cc2cccnc12)c1cnc(N2CCOCC2)cn1
inactive: SK-MEL-2 melanoma 96% | EKVX NSCLC 63.6% | SN12C renal 83.5% | UO-31 renal 46.1% | TK-10 renal 61.6% | ACHN renal 34.8% | CAKI-1 renal 64.9% | A498 renal 86.6% | CCRF-CEM leukemia 28.6% | MOLT-4 leukemia 29.7% | SR leukemia 38.5% | RPMI-8226 leukemia 70.5% | OVCAR-8 ovarian 79.4% | OVCAR-4 ovarian 17.9% | IGROV1 ovarian 25.5% | HS 578T breast 98.3% | NCI/ADR-RES ovarian 78.2%
